Assay results taken from PubChem BioAssay AID1159580 (chemical genetic matrix, 2015).
“And” between values parts separate entries of the source, which are not always exact repeats. Equal values may be shown once. Out of some 5,500 compounds screened, about 2,000 (36%) were called active. About 18% were inconclusive and are not listed. Rule as the data show it: active = normalized growth mostly below about 0.91 (no sharp cut-off); inconclusive = no clear call, values can overlap the other calls; inactive = mostly above about 0.92. This is one part of the list.

Test: chemical genetic growth profiling, strain panel (AID 1159580);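 also: tested at 20 µM; growth read once vehicle control cultures reached saturation at 30 °C; 1 = growth at the plate median or of vehicle wells; lower values mean less growth of the strain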
Settings: S. cerevisiae deletion strains, growth OD

Measured: normalized growth

CC(C)CC(N(C)C)C1(c2ccc(Cl)cc2)CCC1 (stereo unspecified)
inactive: locus YAL013W, strain DEP1, hits give low values 1 | locus YAL021C, strain ccr4, hits give low values 0.987 | locus YAL026C, strain drs2, hits give low values 1.01 | locus YAL030W, strain snc1, hits give low values 1.01 | locus YBL061C, strain skt5, hits give low values 1 | locus YBR009C, strain hhf1, hits give low values 1 | locus YBR021W, strain FUR4, hits give low values 0.952 | locus YBR023C, strain chs3, hits give low values 1.01 | locus YBR171W, strain sec66, hits give low values 1.01 | locus YBR229C, strain ROT2, hits give low values 0.999 | locus YBR231C, strain swc5, hits give low values 1.02 | locus YBR279W, strain paf1, hits give low values 1.01 | locus YCL011C, strain gbp2, hits give low values 0.999 | locus YCL016C, strain dcc1, hits give low values 0.994 | locus YCL029C, strain bik1, hits give low values 1.02 | locus YCL069W, strain vba3, hits give low values 1 | locus YCR088W, strain abp1, hits give low values 1.02 | locus YDL005C, strain med2, hits give low values 1.01 | locus YDL035C, strain GPR1, hits give low values 1.02 | locus YDL040C, strain nat1, hits give low values 0.999 | locus YDL074C, strain BRE1, hits give low values 1 | locus YDL101C, strain DUN1, hits give low values 1 | locus YDL134C, strain PPH21, hits give low values 1.01 | locus YDL185W, strain tfp1, hits give low values 1.01 | locus YDL192W, strain arf1, hits give low values 1.02 | locus YDR001C, strain nth1, hits give low values 0.994 | locus YDR069C, strain doa4, hits give low values 1.03 | locus YDR101C, strain arx1, hits give low values 1.01 | locus YDR137W, strain rgp1, hits give low values 1.12 | locus YDR150W, strain NUM1, hits give low values 1.01 | locus YDR159W, strain sac3, hits give low values 0.994 | locus YDR162C, strain NBP2, hits give low values 0.99 | locus YDR195W, strain ref2 1.04 | locus YDR297W, strain sur2, hits give low values 1.01 | locus YDR318W, strain mcm21, hits give low values 1.02 | locus YDR334W, strain swr1, hits give low values 1.01 | locus YDR335W, strain msn5, hits give low values 1 | locus YDR388W, hits give low values 1.02 | locus YDR392W, strain spt3, hits give low values 0.976 | locus YDR502C, strain sam2, hits give low values 1.01 | locus YEL003W, strain gim4, hits give low values 1 | locus YEL037C, strain rad23, hits give low values 1.01 | locus YEL061C, strain CIN8 (second series), hits give low values 1 | locus YEL061C, strain CIN8, hits give low values 0.993 | locus YER015W, strain faa2, hits give low values 0.982 | locus YER016W, strain bim1, hits give low values 1 | locus YER110C, hits give low values 1.01 | locus YER111C, strain swi4, hits give low values 1.01 | locus YER155C, strain BEM2 (second series), hits give low values 1.03 | locus YER155C, strain BEM2, hits give low values 0.969 | locus YER167W, strain BCK2, hits give low values 0.983 | locus YFR010W, strain ubp6, hits give low values 1.02 | locus YGL078C, strain dbp3, hits give low values 1 | locus YGL086W, strain mad1, hits give low values 1.01 | locus YGL167C, strain pmr1, hits give low values 0.997 | locus YGL173C, strain kem1, hits give low values 1 | locus YGL227W, strain vid30, hits give low values 1.01 | locus YGL240W, strain doc1, hits give low values 1.03 | locus YGL248W, strain PDE1, hits give low values 0.999 | locus YGL253W, strain hxk2, hits give low values 1 | locus YGR078C, strain PAC10, hits give low values 1.01 | locus YGR135W, strain pre9, hits give low values 1.02 | locus YGR229C, strain SMI1, hits give low values 0.986 | locus YGR252W, strain gcn5, hits give low values 1.03 | locus YHR013C, strain ard1, hits give low values 1.02 | locus YHR027C, strain rpn1, hits give low values 1 | locus YHR030C, strain SLT2, hits give low values 1.01 and 1.02 | locus YHR079C, strain IRE1 (second series), hits give low values 1.01 | locus YHR079C, strain IRE1, hits give low values 1.01 | locus YHR094C, strain hxt1, hits give low values 1.01 | locus YHR129C, strain ARP1, hits give low values 1 | locus YHR142W, strain chs7, hits give low values 1 | locus YHR200W, strain rpn10, hits give low values 1.02 | locus YIL066C, strain RNR3, hits give low values 0.997 | locus YIL073C, strain SPO22, hits give low values 1.02 | locus YIL125W, strain kgd1, hits give low values 1 | locus YIR030C, strain dcg1, hits give low values 1.01 | locus YJL092W, strain hpr5, hits give low values 1 | locus YJL095W, strain BCK1 (second series), hits give low values 1 | locus YJL095W, strain BCK1, hits give low values 1.01 and 0.998 | locus YJL115W, strain asf1, hits give low values 1.02 | locus YJL129C, strain trk1, hits give low values 1.03 | locus YJL134W, strain LCB3, hits give low values 1 | locus YJL154C, strain vps35, hits give low values 1.01 | locus YJL164C, strain tpk1, hits give low values 0.995 | locus YJL166W, strain qcr8, hits give low values 1.02 | locus YJL168C, strain set2, hits give low values 1.01 | locus YJL187C, strain SWE1 (second series), hits give low values 1.01 | locus YJL187C, strain SWE1, hits give low values 1.01 | locus YJR043C, strain POL32, hits give low values 0.999 | locus YJR066W, strain TOR1, hits give low values 0.961
